Test results from PubChem BioAssay AID2546 (National Center for Advancing Translational Sciences (NCATS), 2010).
About 11,000 (3.5%) of roughly 310,000 compounds were called active. Another 8% or so got no clear call; they are omitted. Calls follow the shape of the dose curve; as a rule, active = well fitted inhibition curve with a large enough effect; inconclusive = small, poorly fitted or top-dose-only effect, or effect the other way; inactive = flat fitted curve, though single readings scatter. The list comes from a sample in which actives are over-represented; it also holds similar structures and randomly drawn compounds. Entries that show only a call come without a potency.

Assay: VP16 counterscreen qHTS for inhibitors of ROR gamma transcriptional activity;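 also: Gal4-VP16 expression switched on by copper sulfate through the metallothionein promoter; nearly all actives have a fitted effect of over 50% in size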
Details: Drosophila S2 Gal4-VP16 UAS-luciferase, luminescence, 20 h; series mostly up to 53.6 µM
Potency is read from the fitted curve at half-maximal effect.

Row | Compound | Potency | activity, negative = inhibition
1 | O=C(N/C(=C/c1ccc(Cl)cc1)C(=O)N1CCCCC1)c1ccco1 | inactive | 
2 | O=C(Nc1cccc(S(=O)(=O)N2CCCCC2)c1)c1ccc2c(c1)OCO2 | inactive | 
3 | COc1ccc(C2CC(c3ccccc3)Nc3ncnn32)cc1 (stereo not drawn) | inactive | 
4 | N#Cc1cccc(NC(=O)COC(=O)c2ccccc2C(=O)c2ccc(Cl)c([N+](=O)[O-])c2)c1 | 7.08 µM (active) | 
5 | Cc1cc2[nH]ncc2cc1NC(=S)NC(=O)c1ccccc1 | inactive | 
6 | CCOC(=O)C1(CCOc2ccccc2)CCN(Cc2cc(OC)c(O)cc2Cl)CC1 | inactive | 
7 | CCC(=O)/C(=C(/O)c1ccccc1)c1nc2ccccc2[nH]1 | inactive | 
8 | CC(C)c1cc(C(=O)N/N=C/c2ccoc2)c(O)c(C(C)C)c1 | 3.16 µM (active) | 
9 | CCOc1cccc(/C=N/NC(=S)NCCN2CCOCC2)c1O | 2.24 µM (active) | 
10 | N#C/C(C(=O)N1CCOCC1)=C1/SC(Cc2ccc(F)cc2)C(=O)N1c1ccccc1 (stereo not drawn) | inactive | 
11 | COC(=O)c1ccc(NC(=S)Nc2cccc(C)n2)cc1 | 7.08 µM (active) | 
12 | CCOC(=O)N1CCN(C(c2cccnc2)c2ccc3cccnc3c2O)CC1 (stereo not drawn) | 6.31 µM (active) | 
13 | CCOC(=O)c1c(S(=O)(=O)Nc2cccc(Cl)c2)c(C)n(C)c1C | inactive | 
14 | CCOc1ccccc1N1CN(Cc2ccccc2)CNC1=S | 11.2 µM (active) | 
15 | COc1ccc(/C=N/NC(=O)Nc2ccc3nsnc3c2)c(OC)c1 | inactive | 
16 | O=C(NC(Nc1nc2ccc([N+](=O)[O-])cc2s1)(C(F)(F)F)C(F)(F)F)c1ccccc1 | 2.82 µM (active) | 
17 | O=C1N/C(=N\N=C\c2ccco2)SC1Cc1ccc(F)cc1 (stereo not drawn) | 4.47 µM (active) | 
18 | CCCc1cc(C(=O)Nc2ccc(Cl)cn2)cs1 | inactive | 
19 | O=C(Cc1cccs1)N/N=C/c1ccc(OCc2ccccc2)cc1 | inactive | 
20 | O=C(COc1ccc(Cl)cc1)NCCS(=O)(=O)N1CCN(c2ccc(F)cc2)CC1 | inactive | 
21 | COc1ccccc1N(C)C(=O)c1cc(S(=O)(=O)N2CCc3ccccc32)cn1C | inactive | 
22 | CCN(CC)CCn1c(=S)[nH]c2ncccc2c1=O | inactive | 
23 | O=C(NC1CCN(Cc2ccccc2)CC1)c1c(F)cccc1F | inactive | 
24 | CCCCC(C(=O)OCC(=O)c1ccc(OC)cc1)N1C(=O)c2ccccc2C1=O (stereo not drawn) | inactive | 
25 | CCOc1cc(/C=N/n2cnnc2)c(Br)cc1O | 5.62 µM (active) | 

Row | Compound | Potency | activity, negative = inhibition
26 | O=C1CSC(=S)N1/N=C/c1ccc(O)c([N+](=O)[O-])c1 | inactive | 
27 | O=[N+]([O-])c1cc([N+](=O)[O-])c(Oc2cc(F)cc(F)c2F)cc1NN1CCCCC1 | inactive | 
28 | CCC(=O)N1c2ccc(S(=O)(=O)NCc3ccco3)cc2CC1C (stereo not drawn) | inactive | 
29 | CCn1c(CC(=O)Nc2ccccc2)nnc1SCC(=O)N1CCOCC1 | inactive | 
30 | COCn1c(COc2ccccc2)nc2ccccc21 | inactive | 
31 | Oc1c(C=Nc2cccc3nsnc23)ccc2ccccc12 | inactive | 
32 | COc1ccc(-c2nonc2NC(=O)c2oc3ccc(F)cc3c2C)cc1OC | inactive | 
33 | CCOC(=O)C1(Cc2ccccc2C)CCCN(C(=O)c2ccc(COC)o2)C1 (stereo not drawn) | inactive | 
34 | COc1ccccc1CN1CCNC(=O)C1CC(=O)N(C)CC1CCOCC1 (stereo not drawn) | inactive | 
35 | O=C(OC1CCOC1=O)c1ccc(-c2nc3ccccc3s2)s1 (stereo not drawn) | 1 µM (active) | 
36 | C#CC(C)(C)NC(=O)c1cnc(-c2ccccc2)nc1-c1ccccc1 | inactive | 
37 | Cc1ccccc1N1CC(C(=O)Nc2nnc(SCCC3OCCO3)s2)CC1=O (stereo not drawn) | inactive | 
38 | O=C1c2cccc3c([N+](=O)[O-])ccc(c23)C(=O)N1CC1CCCO1 (stereo not drawn) | 5.62 µM (active) | 
39 | O=C(Nc1nnc(-c2ccc(Cl)cc2)o1)c1ccccc1Br | 4.47 µM (active) | 
40 | O=C(NCCOCc1ccc(Cl)cc1)c1ncn[nH]1 | inactive | 
41 | Cc1ccsc1C(=O)OCC(=O)c1cc(C)n(CC2CCCO2)c1C (stereo not drawn) | 7.08 µM (active) | 
42 | Cc1cccc(OCC(=O)NCC(=O)N/N=C/c2ccc(N(C)C)cc2)c1 | inactive | 
43 | CCCn1cc(S(=O)(=O)c2ccc(C)cc2)c(=O)c2cc(OCC)ccc21 | inactive | 
44 | CC(CCc1ccc(O)cc1)NCc1ccc(Cl)cc1Cl (stereo not drawn) | inactive | 
45 | CCOCCCn1c(SCC(=O)Nc2cc(OC)ccc2OC)nc2ccccc2c1=O | inactive | 
46 | CCCc1nn2c(=O)cc(CSCC(=O)Nc3cccc(C)c3)nc2s1 | inactive | 
47 | CSc1ccc(CNCCN2CCOCC2)cc1 | inactive | 
48 | COc1cccc(OC)c1C(=O)NC(=S)Nc1ccc(N2CCOCC2)c(Cl)c1 | inactive | 
49 | C=CCNC(=S)N/N=C/c1ccc(OCc2ccccc2)cc1 | inactive | 
50 | CCCCNC(=O)c1ccc(-n2c(=S)[nH]c3ccccc3c2=O)cc1 | inactive | 

Row | Compound | Potency | activity, negative = inhibition
51 | O=C(NNS(=O)(=O)c1ccc(F)cc1)c1ccc([N+](=O)[O-])cc1Cl | inactive | 
52 | Cc1cccc(C(=O)O)c1 | inactive | 
53 | CCNC(=O)N1c2ccccc2Sc2ccccc21 |  | -17% [at 10 µM] (inactive)
54 | O=C(COc1nsnc1N1CCOCC1)Nc1ccccc1Cl | inactive | 
55 | COc1ccccc1C(=O)N(C1=NC(C)CS1)c1ccc(Cl)cc1 (stereo not drawn) | inactive | 
56 | Cc1ccc(Nc2ncnc3c2cnn3C)c(C)c1 | inactive | 
57 | CCOc1ccccc1NC(=O)C12CC3CC(C1)CC(c1ccc(C)cc1)(C3)C2 | inactive | 
58 | Cc1ccc(OCCOCCOc2ccc(Br)cc2/C=N\NC(=O)c2ccncc2)cc1 | 25.1 µM (active) | 
59 | CCOc1ccc(NC(=O)[C@H](C)NC(=O)C2CC(=O)N(c3ccc(OC)cc3)C2)cc1 (stereo partly drawn) | inactive | 
60 | CC1(C)Cc2c(sc(NC(=O)C(=O)N3CCOCC3)c2C#N)CO1 | inactive | 
61 | Cc1ccc(Nc2nc(N)nc(CSc3nnc(C)s3)n2)cc1 | inactive | 
62 | COc1ccc(Nc2nc(=O)[nH]nc2C)cc1 | inactive | 
63 | CCCCNC(=S)N/N=C1\CCCCc2ccccc21 | 4.47 µM (active) | 
64 | COC(=O)c1cc(S(=O)(=O)NCC2CCN(Cc3ccc(Cl)cc3)CC2)cn1C | inactive | 
65 | COc1ccc(OC)c(CCNC(=O)CCn2ccc3cc(S(=O)(=O)N4CCCC4)ccc32)c1 | inactive | 
66 | COc1ccc(NS(=O)(=O)c2ccc(Oc3c(C#N)cccc3C#N)cc2)cc1 | 3.98 µM (active) | 
67 | Cc1noc(C)c1-c1ccc2ncnc(NCc3ccc4[nH]ccc4c3)c2c1 | inactive | 
68 | COc1cccc(NC(=O)CN(C)C(=O)Cc2ccc(Cl)cc2Cl)c1 | inactive | 
69 | O=C(Nc1ccncc1)Nc1ccc(F)cc1 | inactive | 
70 | COc1cccc(NC(=O)CN(C)C(=O)c2ccccc2CCc2ccccc2)c1 | inactive | 
71 | COc1cccc(CNS(=O)(=O)c2ccc3c(c2)CC(C)N3C(C)=O)c1 (stereo not drawn) | inactive | 
72 | Cc1cc(NC(=O)CCC(=O)N(Cc2ccccc2)C(C(=O)NC2CCCC2)c2ccc(C)o2)no1 (stereo not drawn) | inactive | 
73 | Cc1cccn2c(=O)c3cc(C(=O)NCC4CCCO4)c(=N)n(Cc4ccc(F)cc4)c3nc12 (stereo not drawn) | inactive | 
